PubChem BioAssay (NCATS)
Results filed as inconclusive are left out. Active and inactive are the calls of the source. The call rests on the fitted dose curve; in most records, active means well fitted cell-killing curve with a large enough effect in the repeat runs; inconclusive means weak or mixed curves, or effect the other way; inactive means flat fitted curve, though single readings scatter.

experiment: qHTS assay for small molecule antagonists of the retinoid-related orphan receptor gamma (ROR-gamma) signaling pathway - cell viability counter screen (AID 720652); settings: RORgamma reporter cell line viability counter screen; series mostly up to 92.2 µM;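 further: compound exposure lasted 16 hr before ATP read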
Source text: National Center for Advancing Translational Sciences [NCATS]
NIH Chemical Genomics Center [NCGC]
National Institutes of Environmental Health Sciences [NIEHS]
National Toxicology Program [NTP]
Nuclear steroid hormone receptors are involved in many biological processes including inflammatory responses, cell proliferation, and apoptosis. Environmental factors or compounds disrupting these nuclear receptor pathways and gene expression may promote susceptibility to immunotoxicants and autoimmune diseases. One important group of these expression factors are the retinoid-related orphan receptors. To assess compounds that may interfere with the retinoid-related orphan receptor gamma (ROR-gamma) transcription factor, a cell-based luciferase assay was used.
The CHO cell-based assay utilizes a TET-inducible ROR expression factor and ROR response element-LUC reporter gene. Reporter activity was induced using doxycycline and measured after 16hr incubation. Luminescence was read using Viewlux (PerkinElmer), where a decrease in reporter activity would show a decrease in luminescence. The cytotoxicity of the compounds against ROR response-Luc reporter gene cell line was quantified by measuring the intracellular ATP content.
1,000 cells in 4 uL/well were dispensed into white wall/solid bottom 1536-well plates using a Multidrop Combi (Thermo Scientific) dispenser. Following incubation at 37 C and 5% CO2 for 5 hr, 23 nL compound or DMSO vehicle were transferred by a pin tool, then the plates were treated with 1 ul doxycycline to induce reporter gene activity. After 16 hr incubation at 37 C and 5% CO2, 5 uL/well of CellTiter-Glo reagent (Promega) was then added to each plate using a Flying Reagent Dispenser and incubated at room temperature for 30 min. The luminescence intensity was quantified on a ViewLux plate reader (PerkinElmer).

Question: With IC(I)I as the molecule, how does the outcome read?
Answer: inactive

Question: With CCOC(C)=O as the molecule, how does the outcome read?
Answer: inactive

Question: For CCCCC/C=C\C/C=C\CCCCCCCC(=O)O, which outcome is on record?
Answer: inactive

Question: For CCCCCCCC(=O)O, which outcome is on record?
Answer: inactive

Question: With Nc1ccn([C@H]2CS[C@@H](CO)O2)c(=O)n1 as the molecule, how does the outcome read?
Answer: inactive

Question: With CC(C)=O as the molecule, how does the outcome read?
Answer: inactive

Question: Which outcome does the source give for CC(O)CO (stereo not drawn) here?
Answer: inactive

Question: Which outcome does the source give for O=S(=O)(O)O here?
Answer: inactive

Question: For Cc1ccccc1, which outcome is on record?
Answer: inactive

Question: For CCCCCCCC/C=C\CCCCCCCC(=O)O, which outcome is on record?
Answer: inactive

Question: Which outcome does the source give for CC1=C2[C@@H]([C@H](C)CC[C@H]2/C=C(\C)C(=O)O)[C@H](O)C1 here?
Answer: inactive

Question: Which outcome does the source give for O=C(O)CCC(=O)C(=O)O here?
Answer: inactive

Question: With CCOc1ccc2c(c1)C(C)=CC(C)(C)N2 as the molecule, how does the outcome read?
Answer: inactive
